Anthrax LT inh – inhibitors of anthrax lethal toxin internalization. Cells, anthrax lethal toxin internalization, FRET ratio (460/530). Potency, µM (highest dose often 40 µM), for inactives: at the highest dose activity change, negative = inhibition, hits mostly inhibitors. hit rate 0.67% among 70,000. AID 912; also: % is scaled to controls: 0 for no effect and ±100 for the full control effect; nearly all actives have a fitted effect of over 50% in size
SmPrx2 inh – inhibitors of Schistosoma mansoni peroxiredoxin 2; S. mansoni Prx2 activity coupled to TGR/GSH (TGR is thioredoxin glutathione reductase), NADPH fluorescence loss, qHTS; Potency, µM; hit rate 0.07% among 65,000
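Activity is read as the drop in NADPH fluorescence (365/450 nm), recorded every 30 sec for 8 min after H2O2 addition. Prx2 is coupled to TGR-driven NADPH oxidation through glutathione, in phosphate buffer pH 7.4.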
AmpC inh det – AmpC beta-lactamase inhibition, detergent assay; Potency, µM (top dose mostly 28.7 µM), for inactives: at the highest dose activity change, negative = inhibition; purified AmpC, nitrocefin hydrolysis with detergent; hit rate 0.09% among 71,000; AID 584; active = well fitted curve in the direction sought with a large enough effect; inconclusive = small, poorly fitted or top-dose-only effect; also: % is scaled to controls: 0 for no effect and ±100 for the full control effect
Target sequence (P00811 whole entry, looked up): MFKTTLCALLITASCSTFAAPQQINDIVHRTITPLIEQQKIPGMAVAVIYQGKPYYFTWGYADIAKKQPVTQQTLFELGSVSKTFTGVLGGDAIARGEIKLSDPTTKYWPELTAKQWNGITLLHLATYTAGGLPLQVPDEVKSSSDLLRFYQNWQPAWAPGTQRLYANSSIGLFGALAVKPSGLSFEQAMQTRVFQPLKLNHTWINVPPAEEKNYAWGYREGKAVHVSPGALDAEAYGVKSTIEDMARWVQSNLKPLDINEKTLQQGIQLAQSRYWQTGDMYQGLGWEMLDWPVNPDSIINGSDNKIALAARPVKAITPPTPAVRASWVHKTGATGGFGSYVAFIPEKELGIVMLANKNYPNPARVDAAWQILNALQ
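E. coli AmpC (5.3 nM) in 20 mM phosphate pH 7.0 with 0.01% Triton X-100, preincubated 15 min RT with compound; nitrocefin (2 uL of 800 uM stock) hydrolysis followed by 480 nm absorbance every 20 s over 4 min.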
AmpC nodet inh – AmpC beta-lactamase inhibition, detergent-free assay | P00811 | AmpC nitrocefin hydrolysis, absorbance 480 nm, no detergent | Potency, µM (highest dose often 28.7 µM), without a hit: top-dose activity change, negative = inhibition | hit rate 1.8% among 71,000; also: % of control where 0% means no effect
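Enzyme, pH 7.0 phosphate. Compound titrations were pre-incubated with AmpC for 15 min at room temperature before nitrocefin (stock 800 uM) addition; product formation was recorded at 480 nm every 20 s for 4 min.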
* hit, by the source's call; ? = inconclusive; nt = not tested or not shown; ! = a repeat was not active; [ ] = another dose, or the depositor's remark. The list is not random: actives were taken first. Their share in the collection is about 2.4%. Unless noted, calls follow the shape of the full dose curve. Potency is read from the fitted curve at half-maximal effect.

SMILES	Anthrax LT inh	SmPrx2 inh	AmpC inh det	AmpC nodet inh
CCOC(=O)N1CCN(c2c(N3CCOCC3)c(=O)c2=O)CC1	-8%	>57	6%	4µM*[single pt active]
Cc1nnc2ccc(N3CCN(C)CC3)nn12	0%	nt	5%	-8%
CCOc1ccc(OCC)c(NS(=O)(=O)c2cccc3nsnc23)c1	-23%	>57	-7%	11%
CCCCNC(=O)c1cc2c(-c3ccc(Cl)cc3)nn(C)c2s1	-5%	nt	12%	26%
CCOCCCN(C(=O)Nc1ccc(CC)cc1)C1CCN(C(C)=O)CC1	-8%	>57	0%	61%
COc1cc(S(=O)(=O)N2CCCCC2)ccc1NC(=O)c1ccc(F)cc1	0%	>57	1%	-3%
Cn1c(C(=O)NCCN2CCc3ccccc3C2)cc2c(=O)n(C)c3ccccc3c21	7.9µM*	>57	7%	102%
CCCCOc1ccc(S(=O)(=O)n2c(C)nc3ccccc32)cc1	?	>57	1%	43%
Nc1nc(-c2ccco2)nc(N2CCCCC2)n1	10%	>57	2%	0%
CCCc1[nH]n(-c2nc3ccccc3s2)c(=O)c1C=NCC1CCCO1 (stereo not drawn)	-4%	>57	12%	83%
CCC/C=C(\CCC)C(NS(=O)(=O)c1ccc(C(F)(F)F)cc1)c1ccc(C(=O)OC)cc1 (stereo not drawn)	-6%	>57	10%	13µM*
O=C1c2ccccc2C(Nc2ccc(F)c(Cl)c2)N1c1ccccn1 (stereo not drawn)	-17%	>57	13%	4µM*[single pt active]
O=C(NCCc1ccccc1)c1ccc(-n2cnnn2)cc1	9%	>57	17%	4%
O=C1Nc2ccccc2OC1CC(=O)N1CCOCC1 (stereo not drawn)	-5%	>57	14%	3.2µM*[single pt active]
O=C(CSc1nnc(Cc2ccccc2)o1)N1CCCc2ccccc21	4%	>57	12%	28%
N=c1n(CCO)c2ccccc2n1CCOc1ccc(Cl)cc1Cl	?	>57	10%	4µM*[single pt active]
c1ccc(CN2CCN(CCCNc3ccc4nnc(-c5ccccc5)n4n3)CC2)cc1	?	>57	8%	120%
CCCCCCCCCCCCC/C=C\[C@@H](O)[C@H](CO)NC(C)=O	16µM*	>57	-9%	81%
O=C(Cn1c(=O)n(Cc2ccco2)c(=O)c2ccccc21)Nc1cccc(Cl)c1	2.5µM*	>57	13%	2.5µM*[single pt active]
Cc1ccc(-c2cc(C(=O)Nc3cc(C)on3)c3ccccc3n2)c(C)c1	?	>57	11%	4µM*[single pt active]
Cc1ccc(-c2nnc(SCC(=O)Nc3ccc4c(c3)OCCO4)n2N)cc1	-3%	>57	10%	-6%
Cc1cc(NC(=O)c2ccccc2)ncc1NC(=O)c1ccco1	-16%	>57	11%	-13%
CC(C)CN(CCCNC(=O)CC1Oc2ccccc2NC1=O)CC(C)C (stereo not drawn)	-3%	>57	-7%	-10%
Cn1c(C(=O)NCc2cccs2)cc2c(=O)n(C)c3ccccc3c21	-7%	>57	9%	4µM*[single pt active]
Nc1nc(SCc2ccccc2)ns1	?	>57	-4%	-17%
SMILES	Anthrax LT inh	SmPrx2 inh	AmpC inh det	AmpC nodet inh
COc1ccc(-c2cc(-c3cc(F)ccc3O)[nH]n2)cc1OC	10µM*	>57	4%	78%
Cn1c(Cn2c(=O)sc3ccccc32)nnc1SCC(=O)Nc1ccc(Cl)cc1	8%	>57	11%	4µM*[single pt active]
COc1ccc(CCNc2nc(C)nc3c2oc2ccccc23)cc1OC	10µM*	>57	-2%	101%
O=C(CSc1nc(-c2ccccc2)cs1)Nc1nccs1	2%	>57	-3%	10µM*
O=C(c1cc2ccccc2cc1OCC(O)CN1CCCCC1)N1CCCCC1 (stereo not drawn)	-12%	>57	12%	4µM*[single pt active]
CO/N=C(\C(=O)N[C@@H]1C(=O)N2C(C(=O)O)=C(COC(C)=O)CS[C@@H]12)c1csc(N)n1	3%[3.58 µM]	>57	1.3µM*	1.3µM*!
O=C1c2ccccc2C(Nc2ccc(Cl)cn2)N1c1cccnc1 (stereo not drawn)	-12%	>57	12%	4µM*[single pt active]
CCSC(C)CC1C/C(=N/O)c2c(CC)noc2C1 (stereo not drawn)	-4%	nt	8%	-6%
Cc1ccc2c(CC(=O)OCc3csc(C)n3)coc2c1	3%	>57	-4%	37%
c1ccc(C2=Nn3c(nnc3-c3cc(-c4ccccc4)n[nH]3)SC2)cc1	13µM*	>57	3%	38%
Nc1nc2n(n1)C(c1cccc(Br)c1)CC(c1ccc(F)cc1)N2 (stereo not drawn)	6%	>57	12%	42%
CC1=C(C(=O)NCc2ccccc2)C(c2ccccc2OCC(N)=O)NC(=O)N1 (stereo not drawn)	-5%	>57	-3%	0%
COc1cc2[nH]c(=O)c(C(=O)NCCCN3CCCCC3)c(O)c2cc1OC	13µM*	>57	9%	31%
CCSC1(SCC)N=C(N)C2(C#N)C(c3ccccc3)NC3=C(CCC3)C12C#N (stereo not drawn)	?	>57	-3%	8%
[Cd+2].[Cl-].[Cl-]	?	nt	10%	-8%
O=C(Nc1ccccc1)N1CCN2C(=O)c3ccccc3C12c1ccccc1 (stereo not drawn)	11%	>57	-3%	65%
CC1CCCCN1c1nnc(N)s1 (stereo not drawn)	5%	>57	17%	-5%
Cn1c(Cn2c(=O)sc3ccccc32)nnc1SCC(=O)Nc1cccc(Cl)c1	7%	>57	23%	8%
Cc1ccc(S(=O)(=O)NCc2ccncc2)cc1	-3%	>57	-5%	-8%
O=C1CC(c2ccc(S(=O)(=O)NCc3ccncc3)cc2)CN1 (stereo not drawn)	-3%	>57	14%	4µM*[single pt active]
CN(Cc1ccccc1)C(=O)CCC(=O)N(C)Cc1ccccc1	-1%	nt	-1%	39%
CS(=O)(=O)N1CCCC(C(=O)NCc2ccco2)C1 (stereo not drawn)	?	>57	-5%	10%
O=C(Nc1cccc(-c2nc3ncccc3o2)c1)c1cc2ccccc2o1	3.2µM*	>57	5%	84%
CC(C)(C)OC(=O)N1CCOCCOCCN(C(=O)OC(C)(C)C)CCOCC1	3%	>57	9%	88%
Clc1cccc(N2CCN(Cc3nc(-c4ccccc4)no3)CC2)c1	?	>57	13%	4µM*[single pt active]
CC(C)CC1(C)NC(=O)NC1=O (stereo not drawn)	0%	>57	-6%	-14%
Cc1ccccc1NS(=O)(=O)c1ccc(C2CNC(=O)C2)cc1 (stereo not drawn)	9%	>57	18%	0%
CCOC(=O)N1CCN(c2c(NCC3CCCO3)c(=O)c2=O)CC1 (stereo not drawn)	-6%	>57	5%	4µM*[single pt active]
Cc1cccc(-c2nc3ccccc3c3nncn23)c1	-12%	nt	3%	16%
